Publication PMC5540273 (PLoS ONE, 2017)

Columns and labels:
Conditions in all cases: concentration: 1 μM, replicates: in singlicate; n = 1
MAPKAPK5 = tested on: MAPKAPK5
MARK1 = tested on: MARK1
MARK2 = tested on: MARK2
MARK3 = tested on: MARK3
MARK4 = tested on: MARK4
MAST1 = tested on: MAST1
MEK1 = tested on: T1, MEK1
T1 construct: gene MAP2K1

MEK2 = tested on: T2, MEK2
T2 construct: gene MAP2K2

MEK3 = tested on: T3, MEK3
T3 construct: gene MAP2K3

MEK4 = tested on: T4, MEK4
T4 construct: gene MAP2K4

MEK5 = tested on: T5, MEK5
T5 construct: gene MAP2K5

MEK6 = tested on: T6, MEK6
T6 construct: gene MAP2K6

MELK = tested on: MELK
MERTK = tested on: MERTK
MET = tested on: MET
MINK = tested on: T7, MINK
T7 construct: gene MINK1

MKK7 = tested on: MKK7
MKNK1 = tested on: MKNK1
MKNK2 = tested on: MKNK2
MLCK = tested on: T8, MLCK
T8 construct: gene MYLK3
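Also: KINOMEscan kinase panel screen.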

| SMILES | %Inh (MAPKAPK5) | %Inh (MARK1) | %Inh (MARK2) | %Inh (MARK3) | %Inh (MARK4) | %Inh (MAST1) | %Inh (MEK1) | %Inh (MEK2) | %Inh (MEK3) | %Inh (MEK4) | %Inh (MEK5) | %Inh (MEK6) | %Inh (MELK) | %Inh (MERTK) | %Inh (MET) | %Inh (MINK) | %Inh (MKK7) | %Inh (MKNK1) | %Inh (MKNK2) | %Inh (MLCK) |
| --- | --- | --- | --- | --- | --- | --- | --- | --- | --- | --- | --- | --- | --- | --- | --- | --- | --- | --- | --- | --- |
| O=c1[nH]cc(-c2ccc(N3CCOCC3)cc2)c2sc(-c3cn[nH]c3)cc12 [GSK2276055] | 2% | 0% | 0% | 0% | 0% | 0% | 0% | 9% | 17% | 5% | 8% | 29% | 17% | 7% | 0% | 26% | 0% | 0% | 9% | 19% |
| CNC(=O)c1ccccc1Nc1nc(Nc2ccc(N3CCOCC3)cc2)ncc1Cl.Cl [GSK1576028] | 0% | 95.2% | 92.6% | 95.5% | 96.8% | 0% | 88% | 87% | 87% | 74% | 97.6% | 79% | 99.8% | 100% | 95% | 72% | 0% | 14% | 82% | 96.1% |
| Oc1cc(Nc2ccnc3cc(I)ccc23)ccc1F [GW552771] | 0% | 0% | 0% | 0% | 5% | 20% | 0% | 0% | 11% | 34% | 96.5% | 0% | 0% | 34% | 0% | 55% | 0% | 0% | 14% | 0% |
| Cc1cccc(Nc2nc(N[C@H]3CCNC3)ncc2C(N)=O)c1.Cl [GSK2197149] | 0% | 0% | 19% | 0% | 4% | 0% | 31% | 31% | 85% | 66% | 99.8% | 50% | 20% | 37% | 0% | 76% | 4% | 0% | 51% | 24% |
| c1ccc(-c2cnc3nccnn23)cc1 [AH20685] | 0% | 0% | 0% | 0% | 0% | 0% | 0% | 0% | 0% | 2% | 0% | 0% | 0% | 0% | 0% | 0% | 0% | 2% | 11% | 9% |
| Nc1ncc(-c2cccnc2)c2scc(-c3ccc4c(c3)CCN4C(=O)Cc3ccccc3)c12 [GSK683281] | 0% | 0% | 0% | 19% | 0% | 0% | 0% | 1% | 0% | 66% | 99.7% | 0% | 100% | 69% | 33% | 41% | 30% | 5% | 15% | 14% |
| Cl.NC(=O)c1cccc(Nc2nccc(Nc3ccc(Oc4c(Cl)cccc4Cl)c(Cl)c3)n2)c1 [GW659009] | 0% | 0% | 0% | 7% | 0% | 0% | 0% | 0% | 0% | 30% | 97.5% | 0% | 0% | 0% | 0% | 90.2% | 17% | 0% | 1% | 0% |
| Cn1cc(-c2[nH]c3cc(NC(=O)[C@H](N)C4CCCCC4)cc4c3c2C=NNC4=O)cn1 | 0% | 83% | 88% | 88% | 91.8% | 87% | 65% | 67% | 46% | 14% | 100% | 3% | 60% | 95.1% | 5% | 96.5% | 0% | 100% | 100% | 84% |
| COC(=O)Nc1nc2ccc(Oc3ccc(NC(=O)Nc4cc(C(F)(F)F)ccc4F)cc3)cc2n1C.Cl [GW692089] | 0% | 0% | 0% | 0% | 2% | 23% | 0% | 1% | 0% | 0% | 15% | 0% | 0% | 94.2% | 62% | 20% | 0% | 75% | 90.2% | 34% |
| O=C(Nc1cccc(Oc2ccc3nc(NC(=O)C4CC4)cn3n2)c1)c1ccccc1C(F)(F)F | 0% | 0% | 6% | 21% | 12% | 0% | 69% | 82% | 17% | 0% | 99.8% | 14% | 15% | 26% | 7% | 2% | 0% | 0% | 0% | 0% |
| c1ccc(-c2n[nH]cc2Nc2ccnc3ccccc23)nc1 [GW694077] | 0% | 0% | 0% | 0% | 1% | 3% | 0% | 0% | 92.5% | 92.8% | 31% | 8% | 21% | 0% | 100% | 61% | 0% | 13% | 85% | 2% |
| O=C(Nc1cccc(-c2nn3ccccc3c2-c2ccnc(Nc3cccc(C(F)(F)F)c3)n2)c1)c1c(F)cccc1F [GSK292658] | 0% | 0% | 0% | 3% | 0% | 0% | 3% | 0% | 0% | 17% | 80% | 0% | 0% | 37% | 0% | 2% | 0% | 0% | 1% | 0% |
| COc1ccc(Nc2nccc(NCCNC(=O)c3cc4ccccc4s3)n2)cc1 [GSK1379896] | 0% | 0% | 0% | 4% | 0% | 0% | 0% | 0% | 0% | 16% | 33% | 0% | 0% | 24% | 0% | 2% | 0% | 0% | 0% | 0% |
| c1ccc(Oc2ccc(Nc3ccnc4cc(-c5ccc(CNCCN6CCOCC6)o5)ccc34)cc2)nc1 [GW567145] | 0% | 0% | 0% | 0% | 0% | 34% | 90.8% | 94.2% | 0% | 0% | 100% | 0% | 0% | 9% | 0% | 37% | 0% | 0% | 19% | 10% |
| Fc1ccc(-c2ncn(C3CCNCC3)c2-c2ccnc(Oc3ccc(-c4ccccc4)cc3)n2)cc1 [SB-245391] | 0% | 25% | 23% | 23% | 25% | 36% | 15% | 19% | 18% | 15% | 17% | 29% | 27% | 0% | 50% | 30% | 11% | 0% | 10% | 0% |
| COc1cc(Nc2nccc(N3CCC(NC(=O)Nc4cccc(C(C)=O)c4)C3)n2)cc(OC)c1OC (centres unmarked) [GSK1379753] | 0% | 0% | 0% | 0% | 6% | 0% | 0% | 0% | 0% | 55% | 99.6% | 0% | 0% | 23% | 12% | 0% | 0% | 9% | 62% | 0% |
| CC(=O)N1CCN(c2ccc(Nc3nccc(-c4sc(C(C)C)nc4-c4cccc(NS(=O)(=O)c5cccc(Cl)c5)c4)n3)cn2)CC1 [GSK1660437] | 0% | 0% | 0% | 0% | 12% | 0% | 1% | 0% | 23% | 99.2% | 99.8% | 0% | 57% | 44% | 0% | 18% | 0% | 7% | 51% | 0% |
| O=C(Nc1cccc(-c2nn3ncccc3c2-c2ccnc(Nc3ccccc3)n2)c1)c1c(F)cccc1F [GSK198271] | 0% | 0% | 0% | 0% | 0% | 0% | 70% | 77% | 3% | 39% | 99.9% | 59% | 0% | 79% | 43% | 23% | 27% | 11% | 7% | 8% |
| Nc1ncnc2c1nc(-c1ccccc1)n2-c1ccccc1 [SKF-97293] | 0% | 27% | 0% | 39% | 33% | 47% | 15% | 14% | 50% | 35% | 32% | 27% | 0% | 0% | 10% | 16% | 38% | 0% | 18% | 23% |
